From PubChem BioAssay
RTF Ca sens inh: cardiac RTF calcium sensitivity inhibitors, primary screen, biochemical, IANBD-TnC fluorescence, EC70 calcium | inhibition, % at 7.15 µM | IANBD-labeled cardiac RTF, Ca2+ fluorescence | 0.12% of 340,000 active | AID 493244, 2011 | Troponin I, cardiac muscle (Homo sapiens) + Troponin T, cardiac muscle (Homo sapiens) + …;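 active = inhibition above the mean inhibition of all tested compounds plus 3 SD, cut at about 17% in these data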;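 note: assay run at fixed EC70 calcium of 1.6 mM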
RTF Ca sens act: cardiac RTF calcium sensitivity activators, primary screen, biochemical, IANBD-TnC fluorescence, EC20 calcium | activation, % at 7.2 µM | IANBD-labeled TnC RTF fluorescence at EC20 calcium; 0% EC20 calcium, 100% full calcium | 0.24% of 340,000 active | AID 493008, 2010;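 active = activation above the mean over all tested compounds plus 3 SD, cut at about 30% in these data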;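 note: rise in fluorescence read as greater calcium sensitivity of cardiac thin filaments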
CRFR2-BP ag: agonists of CRF-BP/CRF-R2 complex, primary screen, cell-based, HEK293, calcium dye fluorescence, uHTS. AID 588473, 2011. 0.46% of 350,000 active. calcium dye fluorescence (FLIPR); percent of saturating CRF peptide response. activation, % at 13.2 µM. CRF-binding protein / CRF receptor 2 complex (human);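 active = activation of at least 50%, plus an integration ratio under a set limit after plate pattern correction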;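 note: plate controls were neutral control wells without compound for no effect and CRF at EC100 for full effect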
CRFBP-R2 block: antagonists of CRF-BP/CRF-R2 complex, primary screen, cell-based, HEK293, calcium dye fluorescence, uHTS; CRF-induced calcium fluorescence; inhibition, % at 11.8 µM; 0.59% of 350,000 active; AID 588475, 2011;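 active = inhibition of the ligand-induced calcium signal above about 50% at the single tested concentration, limit read from the data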
Active calls of the source: *; . = no result given. An excerpt weighted towards active compounds, which were near 1.3% of everything screened.

SMILES | RTF Ca sens inh | RTF Ca sens act | CRFR2-BP ag | CRFBP-R2 block
CC(=O)N1CCOc2ccc(S(=O)(=O)N3CCC(C(=O)NCc4ccc(C)cc4)CC3)cc21 | -0.9 | -4.8 | 2.4 | 52.8*
CN(C)CCNc1ccc2ncn3c4ccc(O)cc4c(=O)c1c23 | -185.3 | 170.1* | 74.8* | -60.2
NS(=O)(=O)c1ccc(N2N=C(c3ccccc3)CC2c2ccccc2)cc1 (stereo not given) | -48.0 | 43.1* | -2.6 | -8.8
COc1cccc(CN(C)C(=O)c2cccc(S(=O)(=O)N3CCN(c4ccccc4)CC3)c2)c1OC | -4.5 | -6.6 | -0.4 | 116.7*
C=CCn1c(SCc2ccc(F)cc2)nc2c1c(=O)[nH]c(=O)n2C | -0.1 | 0.8 | -2.9 | 62.1*
CN(C)c1ccc(C(=O)OCC(=O)Nc2ccc(S(N)(=O)=O)cc2)cc1 | -2.5 | -3.1 | 7.7 | 54.5*
CCOC(=O)C1=CN(Cc2ccco2)S(=O)(=O)NC1c1ccc(C(F)(F)F)cc1 (stereo not given) | -4.9 | 1.2 | 3.1 | 1.8
CCC(C)(C)n1nnnc1C(c1cccc(C#N)c1)N1CCN(c2cccc(C)c2C)CC1 (stereo not given) | -9.4 | -0.3 | -1.9 | 50.9*
CCOc1ccccc1C1C(C#N)=C(N)SC(N)=C1C#N | -55.8 | 29.8* | 3.0 | 10.8
CCn1c(=O)c(C(=O)CN2CCCc3ccccc32)c(N)n(Cc2ccccc2)c1=O | -67.1 | 31.5* | 1.3 | 1.2
O=C(CSc1ccc(-c2ccccc2)nn1)N1CCN(c2ccccc2)CC1 | -6.4 | -3.6 | -1.1 | 1.8
COc1ccc(Cl)cc1NC(=O)NNC(=O)C(=O)Nc1ccc(F)cc1 | . | . | 7.5 | -9.3
CC(NC(=O)C1CCC(CNc2c(N3CCCCC3)c(=O)c2=O)CC1)c1ccccc1 (stereo not given) | -6.1 | 10.6 | 0.7 | 2.9
Cc1ccc(-n2cccc2/C=C2/C(=N)N3C(=NC2=O)SN=C3S(C)(=O)=O)cc1Cl | -8.2 | 8.1 | 0.9 | 50.3*
O=c1[nH]ncc2c3ccccc3n(Cc3cccc(Cl)c3)c12 | -54.4 | 55.7* | 1.6 | -37.6
Cc1cccc(OCc2nn[nH]n2)c1C | 5.6 | 164.5* | -0.7 | 6.1
Cc1cccc(C(=O)NC(=S)NNC(=O)c2ccccc2Cl)c1 | 8.8 | 0.0 | 152.2* | -1.9
O=C(COC(=O)c1cccs1)Nc1cccc(S(=O)(=O)NC2=NCCCCC2)c1 | -7.7 | -1.0 | -0.5 | 2.0
Cc1nc2ccccn2c1C(=O)CSc1ccccc1 | -3.0 | 5.3 | -1.0 | -21.9
Cc1cc(SCC(=O)Nc2cccc(S(N)(=O)=O)c2)c(C)cc1Br | 6.6 | 3.2 | 1.8 | 102.9*
O=Cc1ccc(N2CCCC2)o1 | 2.7 | -1.5 | -1.1 | -6.9
COc1ccc(N2CCN(C(=O)c3cc(=O)c4cc(C)c(C)cc4o3)CC2)cc1 | -0.8 | 3.3 | -0.9 | 110.8*
CCOc1ccccc1N(CC(=O)N1CCOCC1)S(=O)(=O)c1ccccc1 | 1.6 | 0.6 | 290.6* | -127.5
CCN(CC)c1ccc2cc(C(=O)NCc3ccc(F)cc3)c(=N)oc2c1 | -81.5 | 266.6* | . | .
Cn1c(N)c(-c2ccccc2)c2ccc([N+](=O)[O-])cc2c1=O | -24.1 | 8.8 | 123.2* | -124.7
SMILES | RTF Ca sens inh | RTF Ca sens act | CRFR2-BP ag | CRFBP-R2 block
CCCCCCCCSc1nnc2[nH]c(=O)cc(N)n12 | -13.1 | 14.1 | -0.5 | 5.8
N#Cc1ccccc1S(=O)(=O)Nc1ccc2c(c1)C(=O)OC2 | 4.9 | 0.0 | 0.4 | -5.0
Cc1cc2c(=Cc3ccc(N(C)C)cc3)c3ccccc3n2[n+]1C | -3.1 | -0.4 | -1.1 | 108.5*
Cc1ccc(S(=O)(=O)N2CCCC(c3nc4c(nnn4Cc4ccc5c(c4)OCCO5)c(=O)[nH]3)C2)cc1 (stereo not given) | -13.0 | -8.5 | 3.3 | 1.6
Cc1cccc(C(=O)NC(=S)NNC(=O)Cc2ccccc2)c1 | -1.1 | -1.3 | 136.5* | 17.2
CC1CN(S(=O)(=O)c2ccc(C(=O)N3CCc4ccccc43)cc2)CC(C)O1 (stereo not given) | 0.7 | -3.8 | 0.4 | 110.1*
CCOC(=O)c1ccccc1NC(=O)COC(=O)c1cc([N+](=O)[O-])ccc1N1CCOCC1 | 1.3 | -1.6 | 0.1 | 16.6
Cn1c(N)c(C(=O)COC(=O)COc2ccc3ccccc3c2)c(=O)n(C)c1=O | -7.1 | 2.7 | -0.8 | 14.7
O=C1NCCCN1C1OC(CO)C(O)C1O (stereo not given) | . | . | -2.0 | 14.2
COc1cc(/C=N/Nc2nc3ccccc3s2)cc([N+](=O)[O-])c1O | -4.0 | -7.2 | -1.4 | 26.4
CCN(CC)CCN(C(=O)CN1C(=O)c2ccccc2C1=O)c1nc2cc3c(cc2s1)OCO3 | -8.4 | 3.8 | 0.8 | 76.4*
COc1cccc(CN(C)C(=O)c2cccc(S(=O)(=O)N3CCN(c4ccc(F)cc4)CC3)c2)c1OC | -4.5 | 2.6 | 1.9 | 8.0
COc1ccc(C2/C(=C(\O)c3ccc4c(c3)CC(C)O4)C(=O)C(=O)N2Cc2cccnc2)c(OC)c1 (stereo not given) | -2.2 | -1.0 | 0.3 | 12.4
CCCCCn1nc(-c2ccccc2)c2nc3ccccc3nc21 | -6.3 | 20.7 | 175.6* | -255.6
COc1ccc([N+](=O)[O-])cc1N(CC(=O)Nc1ccccc1C(=O)NC(C)C)S(C)(=O)=O | -1.4 | -2.4 | -1.8 | 16.2
CCn1c(=O)c(C(=O)CN2c3ccccc3CC2C)c(N)n(Cc2ccccc2)c1=O (stereo not given) | -4.1 | -0.8 | 4.4 | -16.3
CCOc1ccc(Cl)cc1S(=O)(=O)n1nnc2ccccc21 | -2.2 | 8.5 | 3.0 | 107.4*
COc1ccc(-c2cc3nc(C4CCN(C(=O)OC(C)(C)C)CC4)c(C(=O)O)cn3n2)cc1 | -2.1 | -0.7 | -3.1 | 52.0*
O=C(COC(=O)c1ccc(S(=O)(=O)NCc2ccco2)cc1)Nc1ccc(OC(F)F)cc1 | -5.2 | 3.2 | 0.3 | -4.3
O=[N+]([O-])c1cccc(C=NNc2ccccc2)c1 | -5.2 | 1.7 | -1.4 | -16.8
c1ccc(C(c2ccccc2)N2CCN(Cc3nc(-c4cnccn4)no3)CC2)cc1 | -18.4 | 6.0 | -1.0 | -2.1
COC(=O)c1cc2cc(Cl)ccc2nc1SC | -2.5 | 5.0 | 2.3 | -22.1
O=C(Nc1nnc(SCCN2CCOCC2)s1)C1CC(=O)N(c2ccccc2)C1 (stereo not given) | -2.3 | 2.5 | -0.9 | 3.1
COc1ccc(NC(=O)CCN2CCCCC2)cc1 | -0.4 | -1.3 | 0.7 | -7.0
CCC1OC(=O)C(C)C(OC2C[C@@](C)(OC)C(O)C(C)O2)C(C)C(O[C@@H]2OC(C)CC(N(C)C)C2O)[C@](C)(O)CC(C)C(=NOCOCCOC)C(C)C(O)[C@]1(C)O (stereo not given in full) | 9.9 | 2.0 | -0.9 | 89.2*
C/C(=N\NC(=O)c1ccc(NS(=O)(=O)c2cccs2)cc1)c1ccncc1 | -1.5 | 2.9 | -1.6 | 0.6
CCN1C(=O)/C(=C\N2CCN(C(=O)c3ccco3)CC2)SC1=S | -1.6 | 7.2 | 0.9 | 6.5
